# From PubChem BioAssay AID720519 (National Center for Advancing Translational Sciences (NCATS), 2013)
# Inconclusive results are not listed. Active and inactive are the calls of the source. Calls follow the shape of the dose curve; as a rule, active = well fitted activation curve with a large enough effect; inconclusive = small, poorly fitted or top-dose-only effect; inactive = flat fitted curve, though single readings scatter.
# Test: qHTS for Inhibitors of Cell Surface uPA Generation: Confirmatory Assay for Cherry-picked Compounds; as to inhibition: 0% is about no effect
# Conditions: cell surface uPA activity generation, qHTS confirmation; series mostly up to 115 µM; inhibition: at the top concentration
# Outline: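 RAW 264.7 cells at 4000/well, incubated overnight, then treated with compounds. After 24 h at 37 C, viability was read by ATPlite luminescence. An increase in signal indicates blocked uPA-dependent LF entry.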
# Potency is read from the fitted curve at half-maximal effect.
SMILES,inhibition,Potency
CC(C)(C)OC(=O)NCCCCCNC(=O)c1[nH]cnc1C(=O)Nc1ccc(Cl)cc1,-1.98% (inactive),
C/C=C/C(=O)Nc1cccc(C2=NOC3(C2)C[C@@H](C(N)=O)N(C(=O)c2cc([N+](=O)[O-])cc([N+](=O)[O-])c2C)C3)c1 (some centres undefined),-2.11% (inactive),
COc1ccc(Cl)cc1NC(=O)CSc1nc(=O)n(CCN(C)C)c2c1CCCC2,-4.07% (inactive),
O=C(NCCN1CCOCC1)c1ccccc1Cl,-2.24% (inactive),
NS(=O)(=O)c1ccc(CCNC(=O)c2ccc(Cl)s2)cc1,0.106% (inactive),
COc1cc(C(C)=O)ccc1OCc1cn(CC(=O)c2ccc(O)cc2)nn1,-2.26% (inactive),
CS/C(=C\[N+](=O)[O-])Nc1ccccc1,-3.31% (inactive),
CC(=O)NC(=S)Nc1ccc([N+](=O)[O-])cc1C,4.72% (inactive),
COc1ccccc1CCNC(=O)C(=O)NCC1OCCN1S(=O)(=O)c1ccc(OC)c(OC)c1 (centres undefined),-1.7% (inactive),
NC(=O)c1cc2c3ccccc3ccn2c1-c1ccccc1,-2.64% (inactive),
C/C=C(/C(=C/C)c1ccc(O)cc1)c1ccc(O)cc1,-3.36% (inactive),
Cc1ccccc1S(=O)Cc1ccc(C(=O)N2CCN(C(=O)c3ccco3)CC2)o1 (centres undefined),-1.05% (inactive),
CN(C)c1cccc(C(=O)N(C)C2CCCN(Cc3ccccc3F)C2)c1 (centres undefined),,20.7 µM (active)
COc1cccc(-n2c(SCC(=O)Nc3cc(C)on3)nc3c([nH]c4ccccc43)c2=O)c1,10.4% (inactive),
CCNC(=S)NNC(=O)c1ccncc1,-1.76% (inactive),
O=C(CCCC(=O)N(c1cccc(F)c1)C(C(=O)NC1CCCC1)c1ccc(O)cc1)Nc1ccccn1 (centres undefined),-2.36% (inactive),
Cn1cc(SCC(=O)Nc2nccs2)c2ccccc21,-2.65% (inactive),
O=C(CN1CCOC1=O)N1CCCC(Nc2ccc(F)c(F)c2)C1 (centres undefined),-0.931% (inactive),
OCC[C@@H]1C[C@H](O)[C@@H](O)[C@]2(OCCc3ccccc32)O1,-1.16% (inactive),
CC1(CC(=O)N/N=C/c2cc(Br)c(O)cc2O)OCCO1,-3.24% (inactive),

SMILES,inhibition,Potency
O=C1C[C@@H]2CCN3C(=O)CCC[C@@H]([C@H]23)[C@H]1Cc1ccccc1,-1.18% (inactive),
O=C1CCCc2ccccc2N1Cc1ccc(F)cc1,-2.34% (inactive),
CCOc1ncccc1C(=O)NCc1ccccc1Cl,0.688% (inactive),
Cc1cc(C)cc(NC(=O)Cc2ccc(NC3=NC4CS(=O)(=O)CC4S3)cc2)c1 (centres undefined),0.308% (inactive),
O=C(NCCN1CCOCC1)c1ccc2c(c1)N(Cc1ccc(Cl)cc1)CCS2,1.95% (inactive),
CCN(CC)S(=O)(=O)c1cc(NC(=O)COC(=O)C2CCC2)ccc1C,-0.16% (inactive),
COc1ccc(CC(=O)NNS(=O)(=O)c2ccccc2[N+](=O)[O-])cc1OC,-1.54% (inactive),
CCOc1ccc(-n2cnc3scc(-c4ccc(OC)c(OC)c4)c3c2=O)cc1,-3.77% (inactive),
O=C(O)CNS(=O)(=O)c1ccc2c(c1)Cc1cc(S(=O)(=O)NCC(=O)O)ccc1-2,1.16% (inactive),
CCOC(=O)c1ccccc1N=Cc1c(O)c2ccccc2oc1=O,-2.11% (inactive),
C[C@H](CO)N1C[C@H](C)[C@@H](CN(C)C(=O)Nc2ccccc2)Oc2ccc(NC(=O)Cn3cnnn3)cc2C1=O,-0.16% (inactive),
COc1ccc(C(CNC(=O)C(C)Oc2ccc(Br)cc2)N2CCCC2)cc1 (centres undefined),-3.28% (inactive),
Cc1ccccc1C(=O)NCC(=O)Nc1ccc(C)c(S(=O)(=O)N2CCCCCC2)c1,-3.15% (inactive),
CC1(c2cccc([N+](=O)[O-])c2)CC(C)(C)N(C(=O)c2ccccc2)c2ccccc21 (centres undefined),-2% (inactive),
O=C(Nc1c(C(=O)O)oc2ccc(Br)cc12)c1ccccc1,-3.83% (inactive),
Cc1ccc2c(c1)N(CC(=O)NCCCc1ccccc1)C(=O)c1cccnc1O2,5.78% (inactive),
CC(C)(C)OC(=O)N(Cc1ccccc1)Cc1ccccc1OCc1cccc(NC(=O)C2CC2)c1,-3% (inactive),
CC/C(=N\Nc1ccccc1[N+](=O)[O-])c1ccc(O)cc1,-2% (inactive),
Cc1ccc(CC2CC(=O)N(c3cc(C)ccc3C)C2=O)cc1 (centres undefined),3.02% (inactive),
